Screen size: about 290,000 compounds; about 570 (0.2%) were called active. About 1% were inconclusive and are not listed. Rule as the data show it: active = inhibition mostly above about 51% (no sharp cut-off); inconclusive = no clear call, values can overlap the other calls; inactive = mostly below about 53%. Shown is part of a subset that was picked to be rich in actives.
Target: Voltage-dependent N-type calcium channel subunit alpha-1B (Homo sapiens) (UniProt Q00975)
Experiment: inhibitors of Mint1-CaV2.2 protein interaction, biochemical, HTRF (AID 2073)
Conditions: at 20 µM, stronger effect = higher value
[1] = measured here: average of repeat tests

Chain of Voltage-dependent N-type calcium channel subunit alpha-1B (Homo sapiens) (Q00975 whole entry, looked up): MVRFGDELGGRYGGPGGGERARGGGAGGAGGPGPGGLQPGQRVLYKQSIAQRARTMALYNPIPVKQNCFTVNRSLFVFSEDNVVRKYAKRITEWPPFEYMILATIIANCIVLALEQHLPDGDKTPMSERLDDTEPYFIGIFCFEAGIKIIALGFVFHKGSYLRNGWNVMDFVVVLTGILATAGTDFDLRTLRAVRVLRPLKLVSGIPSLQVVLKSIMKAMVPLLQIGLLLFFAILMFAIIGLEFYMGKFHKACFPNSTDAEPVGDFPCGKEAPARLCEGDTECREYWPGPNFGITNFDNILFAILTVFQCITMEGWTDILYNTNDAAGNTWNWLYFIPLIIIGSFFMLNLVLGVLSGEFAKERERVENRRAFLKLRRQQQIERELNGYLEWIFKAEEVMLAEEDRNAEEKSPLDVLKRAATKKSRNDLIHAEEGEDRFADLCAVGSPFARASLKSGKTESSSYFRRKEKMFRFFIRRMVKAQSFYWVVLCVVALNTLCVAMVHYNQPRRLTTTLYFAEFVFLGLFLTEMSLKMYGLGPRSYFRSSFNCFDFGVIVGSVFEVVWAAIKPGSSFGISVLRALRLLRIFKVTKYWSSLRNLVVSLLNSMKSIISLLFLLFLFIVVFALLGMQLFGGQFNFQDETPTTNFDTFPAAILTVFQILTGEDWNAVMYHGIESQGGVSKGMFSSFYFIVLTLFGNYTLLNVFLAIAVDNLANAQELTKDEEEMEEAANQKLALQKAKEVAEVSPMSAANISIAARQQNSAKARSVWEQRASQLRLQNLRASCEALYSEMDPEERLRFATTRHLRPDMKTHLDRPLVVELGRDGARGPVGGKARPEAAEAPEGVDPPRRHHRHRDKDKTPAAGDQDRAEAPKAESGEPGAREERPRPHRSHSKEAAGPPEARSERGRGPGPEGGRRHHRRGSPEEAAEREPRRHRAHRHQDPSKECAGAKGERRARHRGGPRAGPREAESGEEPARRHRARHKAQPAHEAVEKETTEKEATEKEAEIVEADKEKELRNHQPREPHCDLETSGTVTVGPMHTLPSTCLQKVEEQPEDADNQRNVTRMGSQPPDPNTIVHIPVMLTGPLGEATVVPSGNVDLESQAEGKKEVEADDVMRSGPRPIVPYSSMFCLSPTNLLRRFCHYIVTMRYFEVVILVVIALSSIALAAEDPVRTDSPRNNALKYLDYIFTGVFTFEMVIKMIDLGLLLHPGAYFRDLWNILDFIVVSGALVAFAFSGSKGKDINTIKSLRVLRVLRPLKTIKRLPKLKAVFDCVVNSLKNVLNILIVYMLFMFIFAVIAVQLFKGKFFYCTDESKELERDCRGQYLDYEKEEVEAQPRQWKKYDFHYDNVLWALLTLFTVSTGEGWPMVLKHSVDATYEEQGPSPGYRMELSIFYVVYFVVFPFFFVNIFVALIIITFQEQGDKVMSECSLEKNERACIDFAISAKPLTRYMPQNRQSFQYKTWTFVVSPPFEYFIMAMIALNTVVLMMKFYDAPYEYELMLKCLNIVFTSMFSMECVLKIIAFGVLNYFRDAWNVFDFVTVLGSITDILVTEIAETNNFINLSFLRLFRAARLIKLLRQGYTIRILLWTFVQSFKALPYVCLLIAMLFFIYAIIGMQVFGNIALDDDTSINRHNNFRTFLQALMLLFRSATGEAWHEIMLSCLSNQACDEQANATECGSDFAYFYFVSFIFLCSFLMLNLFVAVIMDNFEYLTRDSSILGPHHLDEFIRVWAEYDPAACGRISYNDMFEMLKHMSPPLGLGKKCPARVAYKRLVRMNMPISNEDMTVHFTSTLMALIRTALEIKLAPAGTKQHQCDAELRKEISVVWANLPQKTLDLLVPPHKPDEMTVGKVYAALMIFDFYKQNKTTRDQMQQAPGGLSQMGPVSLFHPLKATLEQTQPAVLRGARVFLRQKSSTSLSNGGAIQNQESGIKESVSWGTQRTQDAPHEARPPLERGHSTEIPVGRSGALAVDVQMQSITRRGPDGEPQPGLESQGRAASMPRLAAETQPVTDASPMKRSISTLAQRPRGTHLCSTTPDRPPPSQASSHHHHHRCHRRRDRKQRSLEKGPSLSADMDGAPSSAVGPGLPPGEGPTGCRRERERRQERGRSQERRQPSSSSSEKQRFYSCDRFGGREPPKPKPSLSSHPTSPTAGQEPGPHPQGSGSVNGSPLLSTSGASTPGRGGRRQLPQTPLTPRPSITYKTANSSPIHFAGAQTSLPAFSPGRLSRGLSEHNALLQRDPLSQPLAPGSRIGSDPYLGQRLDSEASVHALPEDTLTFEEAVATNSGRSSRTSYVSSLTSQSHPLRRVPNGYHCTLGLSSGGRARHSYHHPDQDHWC

Row | SMILES | inhibition | inhibition [1] [%]
1 | O=S(=O)(c1ccc(-c2csc(Nc3ccc(Br)cc3)n2)cc1)N1CCCC1 | -7.1% (inactive) | 
2 | CC1=CC(=C(C#N)C#N)C=C(C)N1Cc1ccccc1 | -8.3% (inactive) | 
3 | CN(C)C(=O)c1ccc(NC(=O)CSc2nc3ccccc3[nH]2)cc1 | -1.1% (inactive) | 
4 | Cc1cc(C)c2c(c1)NC(c1cc3c(cc1Br)OCO3)C1CC=CC21 (stereo unspecified) | 12.6% (inactive) | 
5 | Cc1cc(-c2cc(C(=O)O)c3ccccc3n2)c(C)s1 | 9.2% (inactive) | 
6 | CCCCCCn1c(=O)[nH]c2nc3cc(N)c(C)cc3nc2c1=O | 4.4% (inactive) | 
7 | COc1cc(C2CC(=O)N3CN(Cc4ccccc4)CSC3=C2C#N)ccc1OCc1ccccc1 (stereo unspecified) | 82.7% (inactive) | 44.4
8 | COc1ccc(CN2C(=O)Cc3c2nc(N)c2c(N)nc(N4CCCCC4)c(C#N)c32)cc1 | 24.2% (inactive) | 
9 | Cc1cc(C)c(NC(=O)CSc2nc3ccc(N4C(=O)c5ccccc5C4=O)cc3s2)c(C)c1 | 55.2% (active) | 
10 | CCOC(=O)c1sc2nc3c(SCC(=O)O)cc(C(=O)c4ccccc4O)cn3c(=O)c2c1C | 53.3% (active) | 
11 | CCOC(=O)c1c(-n2cnnn2)sc(C)c1C | -6.3% (inactive) | 
12 | O=C(NCc1ccccc1)c1ccc2nc(-c3ccco3)c(-c3ccco3)nc2c1 | 55.4% (inactive) | 20.4
13 | Cc1cc(=O)[nH]c(Nc2cccc(C(F)(F)F)c2)n1 | -2.3% (inactive) | 
14 | CC(=O)c1ccc(NC(=O)c2cc3nc4c(c(C(F)(F)F)n3n2)CCCC4)cc1 | 33.2% (inactive) | 
15 | C=C(C)CSc1[nH]c(=O)cc(C)c1C#N | 1.3% (inactive) | 
16 | Cc1cccc(NC(=O)CCN2C(=O)C3C4C=CC(C4)C3C2=O)n1 (stereo unspecified) | 22% (inactive) | 
17 | O=C(O)CCNS(=O)(=O)c1ccc(Oc2ccccc2)cc1 | -1.3% (inactive) | 
18 | CCc1nn2c(=O)cc(COc3ccc(/C=C4\C(=N)N5N=C(CC(C)C)SC5=NC4=O)cc3)nc2s1 | 24.6% (inactive) | 
19 | Cc1nonc1C1CCCN1Cc1cn[nH]c1-c1ccc2c(c1)OCO2 (stereo unspecified) | 6.8% (inactive) | 
20 | CC(C)(C)OC(=O)N/N=C/c1cc(N=Nc2ccccc2)ccc1O | 3.5% (inactive) | 
21 | COc1ccc(NC(=O)CCC(=O)N(Cc2ccc(OC)c(OC)c2)c2nccs2)cc1 | 6% (inactive) | 
22 | Cc1ncoc1C(=O)Nc1ncc([N+](=O)[O-])s1 | 68% (active) | 
23 | CC1CC(C)CN(C(=O)c2ccc3c(c2NCCO)C(=O)c2ccccc2C3=O)C1 (stereo unspecified) | 59% (active) | 
24 | NC(=O)c1ccc2nc(-c3ccccc3)c(-c3ccccc3)nc2c1 | 4.7% (inactive) | 
25 | O=C(CSc1nc2scc(-c3ccco3)c2c(=O)n1-c1ccccc1)NCC1CCCO1 (stereo unspecified) | 55% (active) | 
26 | COc1cc(C(=O)NS(=O)(=O)c2ccccc2C)ccc1Cc1cn(C)c2ccc(NC(=O)OC3CCCC3)cc12 | 51.7% (active) | 
27 | CCOc1ccc(N(CC(=O)NCc2ccco2)S(C)(=O)=O)cc1 | 13.2% (inactive) | 
28 | N#Cc1ccc(N=c2ssnc2Cl)cc1 | 44.2% (inactive) | 
29 | CCOc1ccc(/C=C/C2=Cc3c(sc(NC(=O)CSc4n[nH]c(N)n4)c3C#N)C(C)(C)C2)cc1 | 12.8% (inactive) | 
